Screening results deposited in PubChem BioAssay by National Center for Advancing Translational Sciences (NCATS).
Only some compounds are listed: those with a hit (about 12% of all), similar ones and a draw of the others.
BAZ2B inh = BAZ2B (human) inhibition; 360,000 tested, 4.4% active; AlphaScreen BAZ2B-H3K14Ac peptide displacement; Potency, µM (series often up to 114 µM), most hits filed as inhibitors; further: nearly all actives have a fitted effect of over 60% in size
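Inhibition is scored as reduced AlphaScreen emission. The BAZ2B/b-H3(5-23)K14Ac complex (50 nM each) in PBS pH 7.4, 0.01% Tween-20 meets compound (up to 110 uM) for 30 min at RT before bead addition.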
HP1b binding inh = HP1-beta chromodomain-methylated histone interaction inhibition. AlphaScreen HP1-beta / biotin-H3K9me3 peptide binding. AID 540317. 390,000 tested, 0.56% active. P83916. Potency, µM (series often up to 114 µM), hits mostly inhibitors; further: nearly all actives have a fitted effect of over 70% in size
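AlphaScreen: HP1-beta (50 nM) preformed 30 min with biotin-H3(1-18)K9me3 peptide (50 nM) in PBS pH 7.4, 0.01% Tween-20. Compound added for 30 min at RT, then streptavidin donor/nickel chelate acceptor beads (10 ug/mL) for 30 min.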
Sfp inh = blocks B. subtilis Sfp PPTase activity; Biochemical Sfp PPTase activity, qHTS; 310,000 tested, 3.5% active; AID 1490; Potency, µM, most hits filed as inhibitors;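 further: the enzyme is Sfp with the accession as filed and its product quenches rhodamine fluorescence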
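Reaction rates are the 30-min fluorescence difference (ex 525, em 598 nm) in wells containing 15 nM Sfp, 5 uM rhodamine-CoA and 12.5 uM BHQ-2-YbbR at pH 7.6 with 10 mM MgCl2.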
G9a inh = inhibitors of human histone lysine methyltransferase G9a; G9a H3K9 monomethylation, AlphaScreen, 2 h; Q96KQ7; 350,000 tested, 8.8% active; Potency, µM (series often up to 102 µM), most hits filed as inhibitors; further: nearly all actives have a fitted effect of over 75% in size
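Step 1: enzyme (final 20 nM) with compound, 15 min RT. Step 2: substrate peptide 500 nM and SAM 20 uM, 2 h RT. Step 3: anti-H3K9me1 antibody and AlphaScreen beads, 10 min, then plate read.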
L3MBTL1 inh = inhibitors of human L3MBTL1 | AID 485360 | Potency, µM (top dose mostly 57.1 µM), usual class: inhibitors | 230,000 tested, 0.66% active | AlphaScreen L3MBTL1–H3K9me1 peptide binding; further: nearly all actives have a fitted effect of over 60% in size
Target sequence (Q9Y468 whole entry, looked up): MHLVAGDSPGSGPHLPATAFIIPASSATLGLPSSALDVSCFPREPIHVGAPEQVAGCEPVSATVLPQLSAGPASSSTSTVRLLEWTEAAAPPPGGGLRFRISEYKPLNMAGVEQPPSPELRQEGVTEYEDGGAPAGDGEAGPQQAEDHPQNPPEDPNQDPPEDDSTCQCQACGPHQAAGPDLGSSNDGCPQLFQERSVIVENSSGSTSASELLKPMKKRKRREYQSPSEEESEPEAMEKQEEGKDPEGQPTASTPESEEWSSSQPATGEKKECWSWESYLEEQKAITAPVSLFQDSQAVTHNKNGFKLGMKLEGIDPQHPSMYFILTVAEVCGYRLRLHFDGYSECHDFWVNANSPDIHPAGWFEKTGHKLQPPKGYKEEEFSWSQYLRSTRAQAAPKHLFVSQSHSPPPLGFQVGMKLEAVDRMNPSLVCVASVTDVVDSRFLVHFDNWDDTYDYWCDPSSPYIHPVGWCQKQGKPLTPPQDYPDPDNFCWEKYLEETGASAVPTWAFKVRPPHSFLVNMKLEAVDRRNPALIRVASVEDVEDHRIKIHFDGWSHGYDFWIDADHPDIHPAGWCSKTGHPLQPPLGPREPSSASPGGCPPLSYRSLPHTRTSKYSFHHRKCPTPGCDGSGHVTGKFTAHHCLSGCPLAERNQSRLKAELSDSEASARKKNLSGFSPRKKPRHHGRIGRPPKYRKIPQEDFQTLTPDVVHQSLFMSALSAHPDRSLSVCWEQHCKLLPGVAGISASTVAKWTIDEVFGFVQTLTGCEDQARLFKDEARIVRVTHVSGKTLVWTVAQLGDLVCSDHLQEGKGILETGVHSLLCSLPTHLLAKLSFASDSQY
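L3MBTL1 50 nM + b-AHA-H3(1-15)K9me1 75 nM, 30 min RT; compound added, 30 min RT; streptavidin donor/Ni-chelate acceptor beads 10 ug/mL each final, 30 min RT dark; AlphaScreen read.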
JMJD2A Tudor = inhibitors of human JMJD2A Tudor domain; O75164; AlphaScreen JMJD2A-Tudor / H3K4me3 peptide binding; Potency, µM (highest dose often 114 µM), most hits filed as inhibitors; 390,000 tested, 4.4% active; AID 504339; further: nearly all actives have a fitted effect of over 50% in size
Hits are given with their value; [ ] = dose if it differs, or a comment. The call rests on the fitted dose curve; in most records, active means well fitted curve in the direction sought with a large enough effect; inconclusive means small, poorly fitted or top-dose-only effect, or another doubt; inactive means no such curve, though single readings can be large; an effect the other way counts as inactive or inconclusive.

Results for O=C(CSc1nnc(NC(=O)C2CC(=O)N(c3ccc(F)cc3)C2)s1)NCc1ccco1 (stereo not given) ?
BAZ2B inh: inactive; HP1b binding inh: inactive; Sfp inh: inactive; G9a inh: 44.7µM; JMJD2A Tudor: inconclusive

Results for Cc1cc(C)nc(SCC(=O)NC2=NN=C(c3ccc(Br)cc3)CS2)n1 ?
BAZ2B inh: inactive; HP1b binding inh: inactive; Sfp inh: 40µM; G9a inh: inconclusive; L3MBTL1 inh: inactive; JMJD2A Tudor: inactive

What do the screens show for `O=C(NNC(=S)Nc1ccc(Cl)cc1)c1cccs1`?
BAZ2B inh: inactive; HP1b binding inh: inactive; Sfp inh: inactive; G9a inh: 25µM; L3MBTL1 inh: inactive; JMJD2A Tudor: inactive

Results for CCn1c(CSc2nc3ccccc3s2)nnc1SCC(=O)c1ccc(Cl)cc1 ?
BAZ2B inh: inactive; HP1b binding inh: inactive; Sfp inh: inactive; G9a inh: inconclusive; JMJD2A Tudor: inconclusive

What do the screens show for `NC(=O)c1cnn2c(C(F)(F)F)cc(-c3ccccc3)nc12`?
BAZ2B inh: inactive; HP1b binding inh: inactive; Sfp inh: inactive; G9a inh: inactive; JMJD2A Tudor: inactive

Results for C=CCNCc1cc(=O)n2c(-c3ccccc3)csc2n1 ?
BAZ2B inh: 50µM; HP1b binding inh: inconclusive; Sfp inh: inactive; G9a inh: inconclusive; JMJD2A Tudor: 3.5µM

How did Cc1nnsc1C(=O)N1CCCC(Nc2ccc(C(C)C)cc2)C1 (stereo not given) do in these assays?
BAZ2B inh: inactive; HP1b binding inh: inactive; Sfp inh: inactive; G9a inh: inconclusive; JMJD2A Tudor: inactive

What do the screens show for `O=C1c2cccnc2C(=O)N1CO`?
BAZ2B inh: inconclusive; HP1b binding inh: inactive; Sfp inh: inactive; G9a inh: inactive; L3MBTL1 inh: inactive; JMJD2A Tudor: inactive

How did C[C@@H](CO)[C@H](/C=C/c1ccccc1)CCO[Si](c1ccccc1)(c1ccccc1)C(C)(C)C do in these assays?
HP1b binding inh: inactive; Sfp inh: inactive; JMJD2A Tudor: inactive

What do the screens show for `NS(=O)(=O)c1cccc(C(=O)NC2CCSc3ccccc32)c1` (stereo not given)?
BAZ2B inh: inactive; HP1b binding inh: inactive; Sfp inh: inactive; G9a inh: inconclusive; JMJD2A Tudor: inactive

What do the screens show for `Cc1ccccc1NC(=O)C1c2cccc[n+]2CC(=O)N1c1c(C)cccc1C` (stereo not given)?
BAZ2B inh: 44.7µM; HP1b binding inh: inconclusive; Sfp inh: 50.1µM; G9a inh: 5.62µM; L3MBTL1 inh: inactive; JMJD2A Tudor: 50.1µM

What do the screens show for `CC(=O)Nc1ccc(C(=O)CSc2nnc(-c3ccccc3F)n2CCc2ccccc2)cc1`?
HP1b binding inh: inactive; JMJD2A Tudor: inactive

Results for COc1ccc(C(=O)NC(=S)Nc2ccc(S(N)(=O)=O)cc2)cc1 ?
BAZ2B inh: inactive; HP1b binding inh: inactive; Sfp inh: inconclusive; G9a inh: inconclusive; L3MBTL1 inh: inactive; JMJD2A Tudor: inactive

What do the screens show for `COC(=O)c1ccccc1NC(=S)N(C)C`?
BAZ2B inh: inactive; HP1b binding inh: inactive; Sfp inh: inactive; G9a inh: inactive; L3MBTL1 inh: inactive; JMJD2A Tudor: inactive

What do the screens show for `CO[C@H]1C([C@@]2(C)O[C@@H]2CC=C(C)C)[C@]2(CC[C@H]1OC(=O)/C=C/C=C/C=C/C=C/C(=O)O)CO2` (stereo not given in full)?
Sfp inh: 39.8µM; G9a inh: 22.4µM

Results for CC(=O)Nc1ccc(NC(=O)c2oc3ccc4c(c3c2C)C(=O)CC(C)(C)O4)cc1 ?
BAZ2B inh: inactive; HP1b binding inh: inactive; G9a inh: inactive; JMJD2A Tudor: inactive

Results for COc1cccc([C@@H]2Oc3ccc(OC)cc3C(=O)[C@H]2OC(=O)NCCc2ccc(OC)c(OC)c2)c1 ?
Sfp inh: inactive

Results for CCc1cc(OCCOCCN(C)C)ccc1Cl ?
BAZ2B inh: inconclusive; HP1b binding inh: inconclusive; Sfp inh: inactive; G9a inh: inconclusive; L3MBTL1 inh: inactive; JMJD2A Tudor: 2.24µM

What do the screens show for `COc1ccc(CNC(=O)N2CCN(c3cccc(C)c3C)CC2)cc1OC`?
BAZ2B inh: inactive; HP1b binding inh: inactive; Sfp inh: inactive; G9a inh: inactive; JMJD2A Tudor: inactive

What do the screens show for `Cc1cccc(-n2cnc(C(=O)N/N=C\c3ccc(Br)cc3)c2)n1`?
BAZ2B inh: inactive; HP1b binding inh: inactive; Sfp inh: inactive; G9a inh: inactive; JMJD2A Tudor: inconclusive

How did Cc1ccc(S(=O)(=O)c2nc(C(C)(C)C)oc2N2CCOCC2)cc1 do in these assays?
BAZ2B inh: inactive; HP1b binding inh: 50µM; Sfp inh: 28µM; G9a inh: 8.9µM; L3MBTL1 inh: inactive; JMJD2A Tudor: 35µM

What do the screens show for `COc1ccc2[nH]c(=O)c(CN(C3CCCCC3)C(c3nnnn3Cc3ccco3)C(C)C)cc2c1` (stereo not given)?
BAZ2B inh: inactive; HP1b binding inh: inconclusive; Sfp inh: 3.16µM; G9a inh: 22.4µM; L3MBTL1 inh: inconclusive; JMJD2A Tudor: inconclusive

What do the screens show for `COCCNC(=S)NCCCNc1nc2cc3c(cc2cc1C#N)OCO3`?
BAZ2B inh: inactive; HP1b binding inh: inactive; Sfp inh: 14µM; G9a inh: inactive; L3MBTL1 inh: inactive; JMJD2A Tudor: inactive

What do the screens show for `COc1ccc(OC)c(/C=N/c2oc(-c3ccco3)c(-c3ccco3)c2C#N)c1`?
BAZ2B inh: inactive; HP1b binding inh: inconclusive; Sfp inh: 25µM; G9a inh: 32µM; L3MBTL1 inh: 25µM; JMJD2A Tudor: 50µM

How did Cc1cccc(NS(=O)(=O)c2ccc3c(c2)CCN3C(=O)C2CCC2)c1 do in these assays?
HP1b binding inh: inactive; G9a inh: inactive; JMJD2A Tudor: inactive

How did Cn1nc(-c2ccc(Cl)cc2)c2cc(C(=O)NCCN3CCOCC3)sc21 do in these assays?
BAZ2B inh: inactive; HP1b binding inh: inactive; Sfp inh: inactive; G9a inh: 71µM; JMJD2A Tudor: inactive

How did C/C(=C\C(=O)c1ccc(F)cc1)Nc1ccc(N2CCOCC2)cc1 do in these assays?
BAZ2B inh: inactive; HP1b binding inh: inactive; Sfp inh: inactive; G9a inh: 40µM; L3MBTL1 inh: inactive; JMJD2A Tudor: inconclusive

How did O=c1cc(CO)oc(CN2CCCC2)c1O do in these assays?
BAZ2B inh: inconclusive; HP1b binding inh: inactive; Sfp inh: inactive; G9a inh: 45µM; L3MBTL1 inh: inactive; JMJD2A Tudor: 89µM

Results for CCOC(=O)c1sc(NC(=O)c2cc(-c3cccc(O)c3)on2)c(C(=O)OCC)c1C ?
BAZ2B inh: inactive; HP1b binding inh: inactive; Sfp inh: inactive; G9a inh: inactive; L3MBTL1 inh: inactive; JMJD2A Tudor: inactive

How did O=C(NCCCN1CCN(c2cccc(Cl)c2)CC1)c1ccc2nc(Cc3ccccc3)oc2c1 do in these assays?
BAZ2B inh: inconclusive; HP1b binding inh: inactive; G9a inh: inconclusive; JMJD2A Tudor: inconclusive

What do the screens show for `COc1ccc(-c2c3c(=O)n(C)c(=O)n(C)c3c3c(-c4ccccc4)nc4ccccc4n23)cc1`?
BAZ2B inh: inactive; HP1b binding inh: inactive; G9a inh: inactive; JMJD2A Tudor: inactive
